Test systems include DU-145 prostate; K-562 leukemia; MALME-3M melanoma; MDA-MB-231 breast; RXF 393 renal; SF-268 CNS; SF-295 CNS; SF-539 CNS; UACC-257 melanoma; M14 melanoma; HCT-15 colon; HT29 colon; SNB-75 CNS; SNB-19 CNS; U251 CNS; PC-3 prostate; SK-MEL-5 melanoma; LOX IMVI melanoma; SK-MEL-28 melanoma; UACC-62 melanoma.
Common to all, as to assay: NCI-60 one-dose screen, 48 h (100 = growth as untreated, 0 = no growth, -100 = all killed)
Common to all, as to details: 10 µM unless noted

About 83,000 compounds went through this panel and 20% of them were active in at least one assay; those are over-represented in the sample as a whole.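 Each cell line was grown in a 96-well plate and treated with one concentration of compound for 48 hours. Values below 10 were considered active.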 A number with no mark means an inactive call. Active and inactive are the calls of the source.

In the case of `O=C(CCCSc1nc(-c2ccccc2)cc(-c2ccccc2)n1)NO`, the growth in the experiment with DU-145 prostate was 13.3%; in the experiment with K-562 leukemia, 6.51% (active); in the experiment on MALME-3M melanoma it was 7.62% (active); in the experiment on MDA-MB-231 breast, 19.8%; in the experiment with RXF 393 renal, -21.7% (active); in the experiment on SF-268 CNS, 0.164% (active). Besides, the growth in the experiment with SF-295 CNS was 4.39% (active); in the experiment on SF-539 CNS, 6.64% (active); with UACC-257 melanoma, -2.82% (active); in the experiment with M14 melanoma, 5.46% (active); with HCT-15 colon, 20.4%; in the experiment on HT29 colon, 2.72% (active). For the same compound, the growth in the experiment on SNB-75 CNS is 9.8% (active); in the experiment with SNB-19 CNS it was 21.6%; in the experiment with U251 CNS it was -13.2% (active); in the experiment on PC-3 prostate, 26.2%; in the experiment on SK-MEL-5 melanoma it was -17.3% (active); with LOX IMVI melanoma it was -25.3% (active). Also, the growth in the experiment with SK-MEL-28 melanoma was 26%.
With `O=S(=O)(/N=c1/n(-c2ccccc2)nc2n1CCN2C1=NCCN1)c1ccc(-c2ccccc2)cc1`, the growth is 108% with DU-145 prostate; 88.6% in the experiment with K-562 leukemia; 112% in the experiment with MALME-3M melanoma; 86.2% with MDA-MB-231 breast; 87.9% in the experiment with RXF 393 renal; 91.7% with SF-268 CNS. Further, the growth is 97.7% in the experiment with SF-295 CNS; 93.1% with SF-539 CNS; 103% with UACC-257 melanoma; 106% with M14 melanoma; 99.4% with HCT-15 colon; 100% with HT29 colon. Also, the growth with SNB-75 CNS was 85%; in the experiment on SNB-19 CNS, 97.1%; in the experiment on U251 CNS, 92.7%; in the experiment with PC-3 prostate, 93.8%; in the experiment on SK-MEL-5 melanoma, 90.6%; in the experiment with LOX IMVI melanoma it was 93%.
On to `COc1c(B(O)O)cccc1-c1nc2ccc3[nH]ncc3c2c2c1CCC2`, for which the growth in the experiment with DU-145 prostate was 63.3%; with K-562 leukemia it was 77.9%; in the experiment on MALME-3M melanoma it was 98.4%; in the experiment with MDA-MB-231 breast it was 40.7%; in the experiment on RXF 393 renal it was 4.27% (active); in the experiment on SF-268 CNS, 65.9%. In addition, the growth is 86.9% in the experiment on SF-295 CNS; 54.7% with SF-539 CNS; 111% in the experiment on UACC-257 melanoma; 65% in the experiment with M14 melanoma; 63.8% in the experiment with HT29 colon; 32.7% with SNB-75 CNS. For the same compound, the growth is 82.3% with SNB-19 CNS; 66.1% with U251 CNS; 60.2% in the experiment on PC-3 prostate; 52.4% in the experiment with SK-MEL-5 melanoma; 57.6% in the experiment with UACC-62 melanoma; 53.3% in the experiment on LOX IMVI melanoma. Moreover, in the experiment on SK-MEL-28 melanoma, the growth is 86.3%.
As to `Cc1cnc(N)nc1OCC(C)(C)CNC(=O)c1cccc(-c2ccc(S(=O)(=O)Nc3ccc4c(c3)N(C(=O)C3CC3)CCC4)cc2)c1`, the growth is 77.4% in the experiment with DU-145 prostate; 34.3% in the experiment on K-562 leukemia; 80.7% in the experiment on MALME-3M melanoma; 68.1% with MDA-MB-231 breast; 74.6% in the experiment with RXF 393 renal; 67.5% in the experiment on SF-268 CNS. In addition, the growth in the experiment on SF-295 CNS is 55.3%; with SF-539 CNS it was 75.2%; in the experiment with UACC-257 melanoma it was 46.6%; in the experiment with M14 melanoma it was 96.4%; in the experiment on HT29 colon, 42.1%; in the experiment with SNB-75 CNS, 48.1%. For the same compound, the growth was 67.9% in the experiment on SNB-19 CNS; 59.4% in the experiment with U251 CNS; 51.8% in the experiment on PC-3 prostate; -36.1% (active) in the experiment on SK-MEL-5 melanoma; 76.6% with LOX IMVI melanoma; 82.4% in the experiment on SK-MEL-28 melanoma.
In the case of `O=c1cc(-c2ccccc2)oc2cc(OCc3cn(Cc4ccc(F)cc4)nn3)cc(O)c12`, the growth with DU-145 prostate is 65.8% [100 µM]; in the experiment on K-562 leukemia, 109% [100 µM]; in the experiment with MALME-3M melanoma, 6.44% [100 µM] (active); with MDA-MB-231 breast it was 12% [100 µM]; with RXF 393 renal, 9.11% [100 µM] (active); in the experiment with SF-268 CNS, 14.4% [100 µM]. The growth was 10.4% [100 µM] with SF-295 CNS; 1.1% [100 µM] (active) in the experiment on SF-539 CNS; 86.3% [100 µM] in the experiment with UACC-257 melanoma; 65.9% [100 µM] with M14 melanoma; 100% [100 µM] in the experiment with HT29 colon; -65.9% [100 µM] (active) in the experiment with SNB-75 CNS. Moreover, the growth with SNB-19 CNS is -32.7% [100 µM] (active); with U251 CNS, -16.9% [100 µM] (active); in the experiment with PC-3 prostate, 76% [100 µM]; in the experiment with SK-MEL-5 melanoma it was 84.5% [100 µM]; in the experiment on UACC-62 melanoma, 53.2% [100 µM]; with LOX IMVI melanoma it was 78.5% [100 µM]. Moreover, in the experiment on SK-MEL-28 melanoma, the growth was 93.6% [100 µM].
On to `C=C(C)[C@@H]1CC[C@]2(COCCCN)CC[C@]3(C)[C@H](CC[C@@H]4[C@@](C)(CCCNCCCN)[C@H](C(=C)C)CC[C@]43C)[C@@H]12`, for which the growth is -83.4% [100 µM] (active) in the experiment on DU-145 prostate; -34.1% [100 µM] (active) in the experiment with K-562 leukemia; -58.2% [100 µM] (active) in the experiment on MALME-3M melanoma; -63.8% [100 µM] (active) in the experiment on MDA-MB-231 breast; -48.6% [100 µM] (active) with RXF 393 renal; -58.7% [100 µM] (active) in the experiment with SF-268 CNS. Moreover, the growth in the experiment on SF-295 CNS is -52.7% [100 µM] (active); in the experiment on SF-539 CNS, -62.2% [100 µM] (active); in the experiment with UACC-257 melanoma it was -74.1% [100 µM] (active); with M14 melanoma, -35.4% [100 µM] (active); in the experiment with HT29 colon, -23.1% [100 µM] (active); in the experiment on SNB-75 CNS, -74.1% [100 µM] (active). Besides, the growth in the experiment with SNB-19 CNS is -60.1% [100 µM] (active); in the experiment with U251 CNS, -51.5% [100 µM] (active); in the experiment with PC-3 prostate, -53.9% [100 µM] (active); in the experiment on SK-MEL-5 melanoma it was -55.1% [100 µM] (active); in the experiment on UACC-62 melanoma, -72.4% [100 µM] (active); with LOX IMVI melanoma it was -49.7% [100 µM] (active). The growth in the experiment with SK-MEL-28 melanoma is -63.3% [100 µM] (active).
For `NC(=S)Cc1ccccc1`, the growth with DU-145 prostate is 104%; in the experiment with K-562 leukemia, 97.1%; with MALME-3M melanoma, 92.7%; with MDA-MB-231 breast it was 101%; in the experiment with RXF 393 renal it was 116%; with SF-268 CNS, 99.8%. For the same compound, the growth in the experiment with SF-295 CNS was 91.9%; in the experiment with SF-539 CNS, 95.5%; with UACC-257 melanoma, 103%; with M14 melanoma, 98.6%; with HT29 colon it was 101%; with SNB-75 CNS it was 88%. For the same compound, the growth was 98.2% in the experiment on SNB-19 CNS; 100% in the experiment with U251 CNS; 102% with PC-3 prostate; 100% in the experiment on SK-MEL-5 melanoma; 93.9% with UACC-62 melanoma; 0.449% (active) in the experiment on LOX IMVI melanoma. For the same compound, the growth in the experiment with SK-MEL-28 melanoma was 105%.
For the compound `CC1(C)CC[C@]23CC[C@]4(C)[C@H](CC[C@@H]5[C@@]6(C)C/C(=C/c7cccnc7)C(=O)C(C)(C)[C@@H]6CC[C@]54C)[C@H]2[C@H]1OC3=O`, the growth in the experiment with DU-145 prostate was 56.9% [100 µM]; with K-562 leukemia it was 33% [100 µM]; in the experiment with MALME-3M melanoma, 31.2% [100 µM]; in the experiment with MDA-MB-231 breast, 35.8% [100 µM]; in the experiment on RXF 393 renal, 38.8% [100 µM]; in the experiment with SF-268 CNS, 66.3% [100 µM]. Moreover, the growth with SF-295 CNS was 46.7% [100 µM]; with SF-539 CNS, 63.2% [100 µM]; in the experiment with UACC-257 melanoma, 31.9% [100 µM]; with M14 melanoma it was 52.1% [100 µM]; with HT29 colon, 23.2% [100 µM]; in the experiment on SNB-75 CNS it was 19.8% [100 µM]. In addition, the growth with SNB-19 CNS is 59.6% [100 µM]; in the experiment on U251 CNS, 34% [100 µM]; with PC-3 prostate, 29.8% [100 µM]; in the experiment on SK-MEL-5 melanoma, -44.4% [100 µM] (active); in the experiment with UACC-62 melanoma, 28.4% [100 µM]; in the experiment on LOX IMVI melanoma, 29.2% [100 µM]. In addition, the growth in the experiment with SK-MEL-28 melanoma is 21.4% [100 µM].

(Values after PubChem BioAssay (NCI).)
